According to ChEMBL document CHEMBL1201862, “PubChem BioAssay data set” (2004):

Experiment: A High Throughput Confirmatory Assay used to Identify Novel Compounds that Inhibit Mycobacterium Tuberculosis in the absence of Glycerol using Purified and Synthesized Compounds (6).
Format: functional

| Compound | IC90 |
| --- | --- |
| COc1c(N2CCNC(C)C2)c(F)cc2c(=O)c(C(=O)O)cn(C3CC3)c12 (centres undefined) | > 170 nM (active) |
| CC(C)/N=c1\cc2n(-c3ccc(Cl)cc3)c3ccccc3nc-2cc1Nc1ccc(Cl)cc1 | > 230 nM (active) |
| CC[N+](C)(CC)CCCCOc1ccc2c(c1)C(=O)c1cc(OCCCC[N+](C)(CC)CC)ccc1-2 | > 2700 nM (active) |
| CO[C@H]1/C=C/O[C@@]2(C)Oc3c(C)c(O)c4c(O)c(c(C=NN5CCN(C)CC5)c(O)c4c3C2=O)NC(=O)/C(C)=C\C=C\[C@H](C)[C@H](O)[C@@H](C)[C@@H](O)[C@@H](C)[C@H](OC(C)=O)[C@@H]1C | > 20 nM (active) |
